Data reported in PubChem BioAssay AID777 (Sanford-Burnham Center for Chemical Genomics, 2007).
In all, about 96,000 compounds went through this assay and about 19,000 (20%) were called active.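 How the source made its calls: active means blocking of liver enzyme CYP2C9 beyond about 50% at 5 µM (limit read from the data); inactive means the rest.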 Not all results are given here.

Target: Cytochrome P450 2C9 (Homo sapiens) (UniProt P11712)
Assay: blockers of cytochrome P450 2C9 activity – biochemical, luminescence, ADME assay, primary screen (AID 777)
Settings: CYP2C9 Supersomes, luciferin-H conversion, at 5 µM, hits give high values

Chain of Cytochrome P450 2C9 (Homo sapiens) (P11712 whole entry, looked up): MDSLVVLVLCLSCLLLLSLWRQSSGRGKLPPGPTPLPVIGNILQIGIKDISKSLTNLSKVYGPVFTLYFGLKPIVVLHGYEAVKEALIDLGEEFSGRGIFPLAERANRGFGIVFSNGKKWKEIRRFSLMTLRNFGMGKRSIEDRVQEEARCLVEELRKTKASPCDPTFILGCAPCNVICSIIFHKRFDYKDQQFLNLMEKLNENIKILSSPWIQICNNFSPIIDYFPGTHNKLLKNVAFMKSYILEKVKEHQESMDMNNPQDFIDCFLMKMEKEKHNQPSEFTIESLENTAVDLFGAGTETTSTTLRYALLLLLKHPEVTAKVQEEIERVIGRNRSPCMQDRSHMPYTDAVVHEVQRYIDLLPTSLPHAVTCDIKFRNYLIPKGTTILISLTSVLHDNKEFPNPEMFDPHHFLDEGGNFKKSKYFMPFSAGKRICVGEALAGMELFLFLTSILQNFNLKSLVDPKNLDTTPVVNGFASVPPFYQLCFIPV

SMILES	inhibition
COc1cccc(NC(=O)c2ccccc2SC)c1	-4.1% (inactive)
Cc1c(CCO)c(=O)[nH]n1C(=O)c1c(F)cccc1F	-4.2% (inactive)
COc1cc(N=Cc2c(O)[nH]c3ccccc23)cc(OC)c1OC	66% (active)
OC1CN=C2Sc3ccccc3N2C1 (stereo not drawn)	-6.8% (inactive)
Cc1cc(NC(=O)CCC(=O)N(c2cccc(F)c2)C(C(=O)NC2CCCC2)c2ccncc2)no1 (stereo not drawn)	77.9% (active)
CN1CCCN(S(=O)(=O)c2ccc3c(c2)OCCO3)CC1	-7.5% (inactive)
O=[N+]([O-])c1ccccc1OCCCCN1CCCCC1	-4% (inactive)
S=c1[nH]nc(CSCc2ccc(Cl)cc2Cl)n1-c1ccccc1	76.5% (active)
CC1CN(C2CCCCC2)c2nc3c(c(=O)n(C)c(=O)n3C)n2C1 (stereo not drawn)	82.2% (active)
CCOC(=O)CNC(=O)CSc1nnc(-c2cccc(OC)c2)n1CC	9.9% (inactive)
CC1CCCC(C)N1C(=O)CN1CCN(c2nc(-c3ccc(F)cc3)cs2)CC1 (stereo not drawn)	1.8% (inactive)
CCN1CCc2c(C#N)c(NCc3ccccc3)nc(NCCO)c2C1	35.5% (inactive)
Cc1ccc(S/C(=N\S(=O)(=O)c2ccc(Cl)cc2)c2ccccc2)cc1	48.7% (inactive)
COc1ccc([N+](=O)[O-])cc1C1NN=C(c2cccc3ccccc23)S1 (stereo not drawn)	-70.8% (inactive)
CSc1cc(C)n(-c2ccccc2C)c(=S)c1C(C)=O	14.1% (inactive)
CC1=NC2(CCCc3c2no[n+]3[O-])N(O)C1(C)C (stereo not drawn)	11.5% (inactive)
O=C(CNS(=O)(=O)c1cccc(C(F)(F)F)c1)Nc1ccccc1F	-19.7% (inactive)
Cc1nn(Cc2ccc(F)cc2)c(C)c1NC(=O)c1noc2c1CCc1ccccc1-2	-1.9% (inactive)
O=C(Nc1ccc(Sc2ccc(Br)cc2)cc1)c1ccco1	3.3% (inactive)
CSc1nc2ccc(S(=O)(=O)N3CCc4ccccc43)cc2s1	15.3% (inactive)
CN1CC(c2ccccc2)C2(COc3ccccc3C2=O)C12C(=O)Nc1ccccc12 (stereo not drawn)	20.5% (inactive)
COC(=O)c1ccccc1Oc1c(F)c(F)nc(N2CCOCC2)c1F	45.2% (inactive)
Cc1occc1C(=O)Nc1nnc(-c2ccncc2)s1	90.1% (active)
COc1ccc(N2C(=O)C3CCCN3C2c2cccc(OC)c2)cc1 (stereo not drawn)	16.3% (inactive)
Cc1cc(Cl)c(S(=O)(=O)NCCC(=O)O)cc1OCC(N)=O	-23.5% (inactive)

SMILES	inhibition
CCOC(=O)C(C)Oc1cccc2c(=O)n(CC(=O)N3CCc4ccccc43)ccc12 (stereo not drawn)	9% (inactive)
CCOc1ccccc1NC(=O)C1CCC(CNc2c(N3CCOCC3)c(=O)c2=O)CC1 (stereo not drawn)	-30.1% (inactive)
Cc1ccc(OCCCC(=O)N2CCOCC2)c(C)c1	4% (inactive)
O=C(Nc1nnc(SCc2c(Cl)cccc2Cl)s1)C1CCCO1 (stereo not drawn)	-65.7% (inactive)
CO/N=C/c1ccc(N2CCN(C(=O)c3cccc(Cl)c3)CC2)c([N+](=O)[O-])c1	14.4% (inactive)
COC(=O)c1ccccc1NC(=O)Cn1nc(C(F)(F)F)c2c1CCC2	17.4% (inactive)
O=C(O)CCCCc1nc2ccccc2s1	2.4% (inactive)
COc1ccc(OC)c(S(=O)(=O)N(C)CC(=O)N2CCN(c3ccccc3)CC2)c1	78.3% (active)
CCn1c(Cc2cccs2)nnc1SCC(=O)c1ccc(C)cc1	78.7% (active)
CCCCN(CC)C(=O)CN(C)S(=O)(=O)c1cccc2nsnc12	16.6% (inactive)
CC(C)(C)Cc1nnc(NC(=O)c2cc(-c3ccccc3)nc3ccccc23)s1	11.3% (inactive)
ON=C1/C(=N\O)CC2(C/C1=N/O)OCCO2	-14.6% (inactive)
COc1cc(SC)ccc1C(=O)NCCOc1ccccc1Cl	28.9% (inactive)
CSc1nc2ccccc2cc1/C=C(\C#N)c1ccc(Cl)cc1Cl	7.6% (inactive)
COc1ccc(C(=O)c2c(C)oc3cc([N+](=O)[O-])c(O)c([N+](=O)[O-])c23)cc1	79.8% (active)
CCOC(=O)N1CC=C2C(C#N)=C(N)C(C#N)(C#N)[C@H](c3cccs3)[C@H]2C1	11.7% (inactive)
COc1cc(CNCc2cccs2)cc(Br)c1OC	8.7% (inactive)
CC1(C)SC2c3ccccc3C(=O)N2[C@@H]1C(=O)NCc1ccco1 (stereo partly drawn)	57.9% (active)
COc1cccc(CNc2nc3nc4c(c(=O)n3[nH]2)CCC4)c1	15.1% (inactive)
Cc1ccc(NC(=S)NC(=O)c2ccc(-c3ccccc3)cc2)c(C)c1	19% (inactive)
Cc1cccc(Cn2c(SCCO)nc3c2c(=O)n(C)c(=O)n3C)c1	54% (active)
O=C(COc1ccc2c3c(c(=O)oc2c1)CCC3)NC1CCCCC1	73.7% (active)
NS(=O)(=O)c1ccc(NS(=O)(=O)/C=C/c2ccccc2)cc1	47.3% (inactive)
O=C(c1ccc(CN2CCOCC2)cc1)N1CCN(c2ccccc2F)CC1	51.8% (active)
Cc1nn(C)cc1C(=O)NNC(=S)Nc1ccc(Cl)cc1	18.7% (inactive)

SMILES	inhibition
O=C(NCCC1=CCCCC1)C1CCN(Cc2cnn(-c3ccccc3)c2-n2cccc2)CC1	48.5% (inactive)
O=C(NCCCNCc1ccccc1)c1ccc(/C=N/O)nc1	-11.5% (inactive)
CCOC(=O)C1(C(F)(F)F)N=C(N(C)C)OC(N(C)C)=N1	5.6% (inactive)
O=C(c1cnn2ccccc12)N1CCc2ccccc21	-42.7% (inactive)
Cc1cc(OC(=O)c2ccc(Cl)cc2)cc(=O)n1C	32% (inactive)
O=C(c1cccc2ccccc12)N1CCN(c2ccccc2F)CC1	-14.7% (inactive)
CCN1C(=O)/C(=C2\SC(N3CCCCC3)=NC2=O)c2ccccc21	-20.1% (inactive)
Cc1ccc(/C=N/NC(=O)c2sccc2OCc2ccc(F)cc2)cc1	17.4% (inactive)
Cc1ccc2cc(CCNC(=O)c3c(-c4ccccc4Cl)noc3C)c(=O)[nH]c2c1	93.8% (active)
Cc1ccc(C)n1-c1ccncc1	40.5% (inactive)
COc1ccc(CN(Cc2ccco2)S(=O)(=O)c2ccc(S(=O)(=O)N3CCCC3)cc2)cc1	39.9% (inactive)
CN1CCC2(CC1)NC(=O)NC2=O	-9.5% (inactive)
COc1cccc2c1OCC1COc3c(c(=O)n(C)c(=O)n3C)C21 (stereo not drawn)	-6% (inactive)
COc1ccc(C(=O)Nc2ccc(F)cc2F)cc1	15.2% (inactive)
CN(Cc1nc2ccccc2c(=O)[nH]1)Cc1cc(=O)oc2ccc3ccccc3c12	34.3% (inactive)
O=C(O)/C=C/C(=O)Nc1ccc(F)cc1F	3.9% (inactive)
CCC(C(=O)NCc1ccc(OC)cc1)n1nc(C)n2c(cc3occc32)c1=O (stereo not drawn)	82.8% (active)
O=C(COC(=O)c1n[nH]c2ccccc12)NCc1ccccc1	41.3% (inactive)
Cc1cccc(NC(=O)N(Cc2cc3cc(C)cc(C)c3[nH]c2=O)CC2COCCO2)c1 (stereo not drawn)	85.5% (active)
CCOC(=O)c1cccc(NC(=O)CN(c2ccc(C)cc2)S(=O)(=O)c2c(C)noc2C)c1	65.9% (active)
CCOc1ccccc1N=C1NC(=O)CS1	-11.8% (inactive)
O=C(CS(=O)(=O)c1cn(Cc2ccc(Cl)cc2)c2ccccc12)N1CCOCC1	41% (inactive)
CCOc1cc(N2CCOCC2)c(OCC)cc1NC(=O)COc1cccc2cccnc12	0% (inactive)
CC(C)c1ccc(N2CCN(C(=O)c3ccccc3NC(=O)/C=C(\C(=O)O)c3ccccc3)CC2)cc1	18% (inactive)
O=S(=O)(c1ccc(Br)cc1)c1nc(-c2ccccc2)oc1NCc1cccnc1	17.3% (inactive)

SMILES	inhibition
CNC(=O)CN1C(=O)c2ccccc2S1(=O)=O	-5.9% (inactive)
O=C1CC(c2cccc(F)c2)C2=C(CCCC2=O)N1 (stereo not drawn)	12.1% (inactive)
Cc1nc2c(-c3ccc(F)cc3)c(C)nn2c(C)c1CCC(=O)NCc1ccco1	24.9% (inactive)
Cc1[nH]c2ccccc2c1C(=O)COC(=O)C(C)C	-5% (inactive)
CCN(CC)CCn1c2ccc(Cl)cc2c2nc(C)sc21	46.4% (inactive)
Cc1ccc(-n2c(SCC(=O)NCc3ccc4c(c3)OCO4)nnc2-c2cccnc2)c(C)c1	62.7% (active)
COC(=O)c1sc(=S)n(-c2ccccc2)c1N	3.7% (inactive)
Cc1cccc(NC(=O)c2sc3nc4c(c(-c5ccco5)c3c2N)CCC4)c1	17.9% (inactive)
COc1cc2c(cc1OC)C(c1ccncc1)CC(=O)N2 (stereo not drawn)	34.4% (inactive)
Cc1ccc(S(=O)(=O)c2ccc(Oc3ccccc3)cc2)cc1	-5.1% (inactive)
CC(C)C(=O)N1c2ccccc2NC2=C(C(=O)CCC2)C1c1ccc(N(C)C)cc1 (stereo not drawn)	16.8% (inactive)
Cc1ccc(S(=O)(=O)n2cnc3ccccc32)c(C)c1	-7.6% (inactive)
O=C(Nc1ccn(Cc2ccc(F)cc2)n1)c1ccncc1	92.9% (active)
CCOC(=O)N1CCN(C(=O)CSc2ccc(Cl)cc2)CC1	42.4% (inactive)
O=c1[nH]c(=O)n(Cc2ccco2)c2c1C(C(F)(F)F)(C(F)(F)F)N=C(c1ccco1)N2	1.8% (inactive)
COc1cccc(-c2cc(C(=O)N/N=C/c3ccc(OC)c(COC(C)=O)c3)c3ccccc3n2)c1	84.3% (active)
CCC1(CC)Cc2ccccc2-c2nc3ccccc3c(=O)n21	19.3% (inactive)
CCCOc1ccc(N2C(=O)CC(N(CCc3ccc(S(N)(=O)=O)cc3)C(C)=O)C2=O)cc1 (stereo not drawn)	-11.4% (inactive)
Cc1ccc(S(=O)(=O)Cn2nnnc2CN2CCN(Cc3ccc4c(c3)OCO4)CC2)cc1	29.7% (inactive)
Cc1ccc(CS(=O)(=O)CCC(=O)NC2CC2)cc1	-3.7% (inactive)
O=C(NCCCN1CCCCC1)c1ccc2c(c1)NC(=O)C(N1CCOCC1)S2 (stereo not drawn)	-7.1% (inactive)
CCCC(C(=O)N1CCOCC1)N1C(=O)C2C3C=CC(C3)C2C1=O (stereo not drawn)	-2.2% (inactive)
Cc1ccc(-c2cnc(NC(=O)CCC(=O)N(C)Cc3ccccc3)n2C)cc1	3.3% (inactive)
